Bioassay records as filed in PubChem BioAssay.
HT1080NT lethal: kills 2HG-producing HT-1080-NT fibrosarcoma cells; HT-1080-NT fibrosarcoma viability, CellTiter-Glo ATP luminescence, 48 h; Potency, µM (top dose mostly 46.1 µM), for the others: top-dose activity, negative = less viability, hits mostly cytotoxic; 360,000 tested, 1.6% active; AID 686970;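 further: NT is the 2HG producing partner of a matched IDH1 knockdown line; 0% = DMSO-treated cells and -100% = media-only wells without cells; nearly all actives have a fitted effect of over 55% in size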
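Read-out is CellTiter-Glo luminescence after 10 minutes at room temperature, following 48 hours' compound treatment of HT-1080-NT cells (750 cells/well, RPMI, 5% FBS, 37 degrees C).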
HT1080 IDH1KD tx: toxicity to HT-1080 IDH1 knockdown cells (counter line). 360,000 tested, 2% active. Potency, µM (top dose mostly 46.1 µM), for the others: top-dose activity, negative = toxicity, hits mostly cytotoxic. HT-1080 IDH1 knockdown viability, ATP luminescence, 48 h. AID 686971;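 further: 0% = DMSO wells and -100% = cell-free medium wells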
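After a 2 h attachment period, IDH1KD HT-1080 cells took pin-transferred compound for 48 h at 37 °C; ATP-based luminescence after 10 min room-temperature reagent incubation reported viability.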
ATXN viability: cell viability loss in ATXN counter-screen; 400,000 tested, 0.49% active; Potency, µM (top dose mostly 56.7 µM), usual class: cytotoxic; S2 cells (HEK-293 line with an ATXN2-luciferase reporter) viability, CellTiter-Fluor protease fluorescence, 24 h; AID 651635; further: nearly all actives have a fitted effect of over 40% in size
ATXN2 expr inh: inhibitors of ATXN2 expression | AID 1745845 | Potency, µM (titrated, usually from 57 µM), for inactives: at the highest dose activity change, negative = inhibition, actives largely listed as inhibitors | HEK-293 ATXN2-luciferase reporter, luminescence, 24 h | 360,000 tested, 0.72% active; further: on the % scale 0 is the no-effect control and ±100 the full control effect; nearly all actives have a fitted effect of over 55% in size
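ATXN2-luciferase reporter cells (luciferase flanked by upstream and downstream ATXN2 gene portions) were treated 24 h at 37 °C with compounds at up to 57 uM. SteadyGlo luminescence gave expression; GF-AFC fluorescence gave viability.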
HepG2 viability: kills HepG2 cells in TGF-b inhibitor counter-screen; HepG2 CAGA-GFP viability, ATP luminescence, 18 h; Potency, µM (series often up to 46.1 µM), for inactives: at the highest dose activity change, negative = cytotoxicity, hits mostly cytotoxic; 410,000 tested, 0.76% active
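CellTiter-Glo luminescence gave cytotoxicity after 18 hours at 37 degrees C. The cells were HepG2 CAGA-GFP in 1% FBS DMEM, stimulated with 500 pg/mL TGF-beta after compound addition. %Activity was normalised to no-cell wells (complete cell-killing) and DMSO (no toxicity), and curves were fitted and classified.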
TGFb inhibitor: inhibitors of TGF-b signaling. 410,000 tested, 1.2% active. Potency, µM (highest dose often 46.1 µM), for inactives: at the highest dose activity, negative = inhibition, most hits filed as inhibitors. HepG2 CAGA-GFP TGF-b/SMAD3 reporter, GFP fluorescence, 18 h; TGF-beta stimulated, 500 pg/mL final; further: on the % scale 0 is the no-effect control and ±100 the full control effect; nearly all actives have a fitted effect of over 65% in size
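TGF-beta reporter screen: HEPG2 CAGA-GFP, 1% FBS, 500 pg/mL TGF-beta final, 18 h; per-cell GFP summed per well; curves fitted and categorized by class.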
* hit, by the source's call; i = inactive; ? = inconclusive; / = no result shown. Rows were chosen to be rich in hits. Some 3.8% of all compounds tested hit in one or more screens of this group. The call rests on the fitted dose curve; in most records, active means well fitted curve in the direction sought with a large enough effect; inconclusive means small, poorly fitted or top-dose-only effect, or another doubt; inactive means no such curve, though single readings can be large; an effect the other way counts as inactive or inconclusive. Potency means the concentration at half of the fitted maximal effect.

SMILES	HT1080NT lethal	HT1080 IDH1KD tx	ATXN viability	ATXN2 expr inh	HepG2 viability	TGFb inhibitor
CCCN1CCCc2cc(CN(CCCN3CCOCC3)C(=O)Nc3ccc(OCC)cc3)ccc21	-0.1%	-10.4%	?	-0.7%	-6.4%	-25.7%
Cn1ncc2c(N3CCN(c4ccc(Cl)c(Cl)c4)CC3)ncnc21	?	?	i	0.947µM*	-7.3%	?
CCCCCCC[C@@H](C/C=C/CCC(=O)O)OC	0.6%	-2.5%	?	-10.4%	-27.1%	-0.8%
CN(C)CCCNC(=O)c1cc2sc3ccccc3c2s1	18.4µM*	18.4µM*	/	-32.6%	20µM*	0.0%
CCOc1ccc(Cc2nc(C)c(CC(=O)N3CCCCC3)c(=O)[nH]2)cc1	2.6%	15.7%	i	1.1%	-7.2%	-1.8%
Cc1ncc2c(c1CNS(=O)(=O)c1cccs1)CCN(C(=O)/C=C/c1cc(F)cc(F)c1)C2	/	/	i	/	/	/
CC(=NNC(=S)N(Cc1ccccn1)Cc1ccccn1)c1cnccn1	?	0.581µM*	?	1.26µM*	-44.3%	?
Cc1nc(N/N=C/c2ccc(O)cc2O)cc(N2CCOCC2)n1	?	4.11µM*	i	?	-38.8%	38.2%
O=C(c1ccco1)N1CCN(CCOCCOc2cccc3ccccc23)CC1	-6.5%	-24.9%	i	-19.1%	-32.8%	-25.2%
COc1cc(Cl)c(S(=O)(=O)N2CCCC2)cc1Cl	-12.0%	-4.3%	i	-3.6%	-15.4%	-2.4%
O=C(NCc1ccccc1)[C@H](Cc1ccccc1)NC(=O)[C@@H]1O[C@@H]1C(=O)NCCc1ccc(O)cc1	/	/	/	2.1%	/	/
COc1ccc(C(CCNCc2ccc(OC)c(OC)c2)c2ccc(F)cc2)cc1 (stereo unspecified)	7.1%	2.1%	i	-1.2%	-24.0%	0.0%
Cc1ccnc(NC(=O)c2ccccc2NC(=O)c2ccc(Cl)cc2Cl)c1	2.91µM*	4.61µM*	/	/	-0.8%	?
COc1cc(=O)n2c(c1C(=O)N(C)Cc1nccs1)CCN(Cc1cc3ccccc3s1)CC2	/	/	i	/	/	/
O=C(NCCCN1CCOCC1)NC1CCCCC1	-1.7%	-4.0%	i	3.9%	2.6%	10.0%
Cc1ccsc1/C=C/c1ccc2cccc(O)c2n1	12.6µM*	11.2µM*	?	-33.0%	-29.9%	?
COc1cc(-c2noc(C)c2/C=C/c2ccc(N)cc2)cc(OC)c1OC	0.581µM*	0.92µM*	?	-5.1%	-16.1%	?
COC(=O)N/N=C/c1cc(Cl)c(OCc2ccccc2F)c(OC)c1	-29.1%	-26.9%	i	-26.3%	10µM*	-11.0%
CN(C)c1ccc(C(=O)N/N=C/c2cc(Br)cc(Br)c2O)cc1	?	?	i	3.55µM*	-31.7%	?
Cc1ccc(SC2=C(Sc3ccc(C)cc3)C(=O)c3ccccc3C2=O)cc1	3.2%	-1.8%	/	?	-8.9%	6.7%
Cn1cc([N+](=O)[O-])c(C(=O)Nc2cc(Oc3cccnc3)cc([N+](=O)[O-])c2)n1	20.6µM*	18.4µM*	?	-19.5%	-82.5%	12.6µM*
COc1ccc2[nH]c3c(c2c1)CCNC3=O	/	/	i	30.9%	-17.1%	-7.3%
CCOC(=O)c1c(C)oc(=O)c(CC)c1O	-0.1%	0.5%	i	/	4.6%	-0.4%
Cc1nn(-c2cccc(C(F)(F)F)c2)c(Cl)c1/C=N/Nc1cccc(C(=O)O)c1	-9.7%	-16.5%	i	50.2%	-54.0%	0.6%
CN(C)CCCNc1nc2cc(-c3ccsc3)sc2c(=O)n1C	?	?	i	-33.2%	1.1%	-19.8%
SMILES	HT1080NT lethal	HT1080 IDH1KD tx	ATXN viability	ATXN2 expr inh	HepG2 viability	TGFb inhibitor
Cc1cccn2c(=O)c(C(=O)NCCc3ccc(S(N)(=O)=O)cc3)c(O)nc12	/	/	i	-1.3%	3.3%	-9.2%
CCCC(=O)OCCNc1cc(Sc2nccn2C)c2nonc2c1[N+](=O)[O-]	?	14.6µM*	/	20µM*	-97.5%	15.8µM*
COc1ccccc1Cc1c(C(C)(C)C)nc2c3ccccc3ccn12	?	13µM*	?	?	-14.9%	?
COc1cccc(-c2oc3ccc(C)cc3c(=O)c2O)c1	/	/	i	?	-30.3%	8.91µM*
COc1cc(OC)c2c(-c3ccccc3)cc(=O)oc2c1C(CCN1CCCC(C)C1)c1ccc2c(c1)OCO2 (stereo unspecified)	?	-26.2%	10µM*	?	-19.5%	?
CO[C@@]1(NC(=O)CSC[C@@H](N)C(=O)O)C(=O)N2C(C(=O)O)=C(CSc3nnnn3C)CS[C@@H]21	/	/	i	-5.0%	/	/
CCOc1ccc(C(=O)N2CCC(c3ccncc3)CC2)cc1	/	/	i	-25.9%	-17.5%	?
Clc1ccc(CN=C(Nc2ccccc2)NC2CCCCC2)cc1	20.6µM*	16.4µM*	?	?	-86.9%	?
Cn1nc(-c2ccc(OCC(=O)Nc3cccc(C(F)(F)F)c3)cc2)c2ccccc2c1=O	/	/	?	-6.9%	0.6%	?
COC(=O)[C@@H](NC(=O)N1CCC(C)CC1)C(C)C	18.9%	12.4%	i	-3.3%	0.447µM*	4.1%
CCCCN(Cc1ccccc1)C(=O)CN(C)S(=O)(=O)c1ccc2c(c1)c(=O)n(C)c(=O)n2C	/	/	i	14.0%	7.2%	?
